VACV Venus inh = inhibitors of vaccinia virus (Venus reporter); actives 0.46% (n = 330,000); Vaccinia virus Venus reporter expression, fluorescence; Potency, µM (top dose mostly 36.5 µM), for inactives: at the highest dose activity change, negative = inhibition, usual class: inhibitors; AID 720580; calls by dose curve; tested in A549 cells; also: nearly all actives have a fitted effect of over 30% in size
Pf growth 96h = P. falciparum growth inhibition at 96 hour, primary screen for plastid delayed-death inhibitors; P. falciparum luciferase reporter growth, 96 h; Potency, µM (highest dose often 28.7 µM), without a hit: top-dose activity change, negative = inhibition, most hits filed as inhibitors; actives 6.9% (n = 320,000)
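Delayed-death screen, second-generation endpoint: infected erythrocytes, 2% hematocrit, 0.05% parasitemia final; 96 hours at 37 C, 5% CO2; luciferase detection reagent; luminescence decrease equals reduced growth.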
Vaccinia mCherry = vaccinia inhibition (mCherry reporter) | Vaccinia virus mCherry reporter infection, fluorescence | Potency, µM (top dose mostly 36.5 µM), inactives show at the highest dose activity change, negative = inhibition, hits mostly inhibitors | actives 0.63% (n = 310,000) | AID 720579; calls by dose curve; tested in A549 cells; also: nearly all actives have a fitted effect of over 35% in size
Pf growth 48h = inhibits P. falciparum growth in the first generation, 48 h. AID 504832. actives 5.9% (n = 310,000). Potency, µM (doses to about 28.7 µM), without a hit: at the top dose activity change, negative = inhibition, actives largely listed as inhibitors. P. falciparum luciferase growth in erythrocytes, 48 h
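First compound was added to culture medium, then infected red cells at 0.1% parasitemia and 2% hematocrit (final). After incubation at 37 C under 5% CO2, luciferase detection reagent was dispensed and light output recorded.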
AMA1 RON2 block = disrupts binding of P. falciparum AMA1 to RON2; AlphaScreen AMA1-biotinylated RON2 peptide binding; Potency, µM (titrated, usually from 58.2 µM), inactives show at the highest dose activity change, negative = inhibition, hits mostly inhibitors; actives 0.2% (n = 360,000);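 also: 0% = vehicle wells and -100% = peptide control; nearly all actives have a fitted effect of over 45% in size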
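AMA1 (3D7) with his tag at 25 nM final met compounds first, then biotinylated RON2 peptide at 25 nM; detection used donor plus acceptor beads, 10 µg/mL apiece, read by AlphaScreen after 30 min at room temperature.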
* = called active by the depositor; i = inactive; u = inconclusive; x = no result shown; [ ] = remark or other dose. Sampled rows, rich in hits. Any-hit rate of the full collection: about 8.7%. Unless noted, calls follow the shape of the dose curve; as a rule, active = well fitted curve in the direction sought with a large enough effect; inconclusive = small, poorly fitted or top-dose-only effect, or another doubt; inactive = no such curve, though single readings can be large; an effect the other way counts as inactive or inconclusive. Unless noted, % is scaled to controls: 0 for no effect and ±100 for the full control effect; potency is read from the fitted curve at half-maximal effect.

SMILES	VACV Venus inh	Pf growth 96h	Vaccinia mCherry	Pf growth 48h	AMA1 RON2 block
N#C/C(=C\c1ccccc1[N+](=O)[O-])C(=O)NCc1ccccc1	-3%	u	-14%	15µM*	10%
O=c1[nH]c(/C(Cl)=C/c2c(F)cccc2Cl)nc2cc(Cl)ccc12	-1%	48%	-13%	-14%	5%
CC(C)N1C(=S)N(Cc2ccco2)C(=O)C1CC(=O)Nc1ccccc1 (configuration not stated)	5%	u	-7%	1µM*	-11%
CN(C)S(=O)(=O)c1ccc(NC(=O)CCNC(=O)c2ccco2)cc1	6%	9%	11%	21%	-27%
Cc1cc(NC(=O)C(C)Oc2ccc(Cl)cc2Cl)no1 (configuration not stated)	-10%	1.7µM*	-19%	8%	-15%
CCN(CC)CCCNC(=O)c1c(C)oc2ncn(CC(C)C)c(=O)c12	-9%	x	-3%	x	x
O=C1CC(C(=O)Nc2ccccc2)N=C(N2CCCCC2)N1 (configuration not stated)	-2%	x	-13%	21%	7%
COc1cc(/C=C(\C#N)c2nc3ccccc3[nH]2)ccc1Oc1ccc([N+](=O)[O-])cn1	-16%	4.1µM*	u	5.9µM*	54%
CCOC(=O)N1CCN(C(=O)c2ccc3c(=O)n(-c4ccccc4F)c(=S)[nH]c3c2)CC1	-19%	6%	-31%	u	70%
O=C(COc1c(Cl)cc(Cl)cc1Cl)c1ccc(Cl)cc1	-5%	12µM*	-16%	0%	4%[2.32 µM]
COc1ccc(S(=O)(=O)N2CCN(C(=O)COc3ccc4c(C)cc(=O)oc4c3)CC2)cc1	-10%	4.7µM*	i	u	15%
NC(=S)N/N=C/c1ccc(-n2nncc2-c2ccc(Cl)cc2)cc1	1.1µM*	u	0.79µM*	0%	60%
Nc1ccc(C(=O)OCc2nc3cc4ccccc4cc3[nH]2)cc1	32%	25%	5µM*	-6%	3%
CCn1cc(C(=O)NCc2ccc(C)cc2)c(=O)c2cc(S(=O)(=O)N(C)C3CCCCC3)ccc21	-12%	x	-27%	x	x
Cc1cc(Cl)ccc1OC(C)C(=O)Nc1ccccc1N1CCOCC1 (configuration not stated)	-6%	x	-10%	7.4µM*	-1%
COCc1cccc(C2=CC(=O)C[C@H](c3ccc(OC)cc3)C2)c1	-17%	29%	-2%	-2%	-1%
C[C@@H](NC(=O)c1ncn(Cc2ccccc2)c1C(=O)N[C@H](C)c1ccccc1)c1ccccc1	-15%	u	-2%	13µM*	-1%
CC(C)(C)NC(=O)C1CCN(c2nc3ccccc3nc2C(F)(F)F)CC1	-4%	x	1%	x	x
CCc1nc2ccc(C(=O)N3CCN(c4ccccc4)CC3)cc2nc1CC	-13%	2.6µM*	-6%	-5%	-6%
CC(C)Oc1ccc(-c2nc(-c3cccnc3)no2)cc1	-12%	x	38%	x	x
CCc1cccc(C)c1NC(=O)CSc1nc2c(c(=O)[nH]1)CCC2	-11%	x	-5%	x	x
CCC(=O)Nc1c(C)c(CC)nc2ccccc12	x	-17%	x	u	6%
O=C(COc1cccc(C(F)(F)F)c1)NNC(=O)Cc1ccc(S(=O)(=O)N2CCOCC2)s1	x	u	x	13µM*	113%
CCOc1ccc(C(CCc2ccccc2)NC(=O)c2ccccc2OC)cc1OCC (configuration not stated)	x	u	x	x	6%
CCCCOc1ccc(CC(=O)NOC)cc1	6%	x	23%	x	x
SMILES	VACV Venus inh	Pf growth 96h	Vaccinia mCherry	Pf growth 48h	AMA1 RON2 block
CC1CC(=S)Nc2ccccc2N1C(=O)Nc1ccccc1 (configuration not stated)	-10%	u	-6%	3.3µM*	-5%
CCOC(=O)c1c(C)[nH]c(C)c1S(=O)(=O)N1CCC(C(=O)Nc2cc(Cl)ccc2OC)CC1	-16%	x	-18%	x	x
NC(=S)N/N=C1\CC(c2ccc3c(c2)OCCCO3)Oc2ccc(F)cc21 (configuration not stated)	0%	u	-27%	u	7%
Nc1nc2c(c(=O)[nH]1)C(c1ccccc1)C1=C(N2)c2ccccc2C1=O (configuration not stated)	x	10µM*	x	9.3µM*	-23%
CCOC(=O)c1c(NC(=O)c2cc(-c3ccc(Br)cc3)on2)sc(C)c1C	-1%[7.34 µM]	x	-3%[7.34 µM]	x	x
Cn1cccc1/C=C1\SC(=Nc2ccc(O)cc2)NC1=O	x	u	x	u	-5%
Cc1ccc(Cn2c(CCNC(=O)c3cccc(C)c3)nc3ccccc32)cc1	-12%[7.34 µM]	x	-15%[7.34 µM]	x	x
Cc1nn(C(C)C)c(C)c1CN1CCCC(C(=O)c2cccc(OC(C)C)c2)C1 (configuration not stated)	-14%	12µM*	-25%	u	13%
COc1ccc(CNc2oc(COc3ccccc3Cl)nc2C#N)cc1	x	1.5µM*	x	x	-21%
COc1cc(OC)c(NC(=O)Cn2cnc3nc4c(cc3c2=O)CCCC4)cc1Cl	-18%	x	-11%	x	x
COc1cccc(NC(=O)C2C3C=CC4(O3)C2C(=O)N(CCN2CCCCC2)C4C(=O)NC2CCCCC2C)c1 (configuration not stated)	-20%	u	-8%	-10%	-11%
CCn1c(SCC(=O)Nc2ccccc2)nnc1-c1ccc(S(=O)(=O)N2CCOCC2)cc1	3%	u	-9%	5.2µM*	1%
O=C(Nc1ccccc1Oc1cccnc1)C1CCCN(C/C=C/c2ccccc2)C1 (configuration not stated)	-21%	u	0%	5.2µM*	-19%
Cc1ccc(-c2noc(-c3cccnc3N(C)Cc3ccc(Cl)cc3)n2)cc1	5%	x	-5%	x	x
CN(CC(=O)Nc1cccc(F)c1)C(=O)C1CCN(S(=O)(=O)c2ccc3c(c2)OCCO3)CC1	-14%	4.1µM*	-11%	9.3µM*	5%
Cc1cc(C(=O)Nc2ccccc2-c2nc(CNC(=O)C3COc4ccccc4O3)c(C)o2)c(C)o1 (configuration not stated)	17%	x	-1%	x	x
Cc1ccc(Nc2nc3ccccc3nc2-n2nc(C)cc2C)cc1	-6%	3%	-1%	47%	27%
Cc1ccc(Cn2c(C(=O)O)c(CNCc3ccc(C)o3)c3ccc(C)cc32)cc1	-7%	x	-12%	x	x
O=C(O)c1cccc(-c2noc(-c3ccccc3F)n2)c1	x	u	x	0.3µM*	x
CN(C)C(=O)[C@@H]1C[C@H]1[C@@H](NC(=O)OCc1ccccc1)c1ccccc1	-21%	-19%	i	1%	4%
O=C(NCc1ccccc1)c1cccn1-c1nnc(N2CCCCC2)s1	-8%	x	-8%	x	x
CCOC(=O)C1=C(CN2CCN(C(=O)c3ccco3)CC2)NC(=O)NC1c1ccc(OC(C)C)cc1 (configuration not stated)	x	u	x	12µM*	3%
Cc1nc([N+](=O)[O-])c(N2CCN(Cc3ccccc3)CC2)n1Cc1ccccc1	-10%	17µM*	i	x	-17%

Compound activity (PubChem BioAssay)
